Measurements: PubChem BioAssay (NCATS)
Where “and” joins values, the source holds several entries; their conditions need not be identical. Equal entries are not always repeated. Records with an inconclusive call do not appear. Values without a mark were called inactive. Calls of active or inactive are those of the source. Calls follow the shape of the dose curve; as a rule, active = well fitted activation curve with a large enough effect; inconclusive = small, poorly fitted or top-dose-only effect; inactive = no such curve, though single readings can be large or run the other way.

Target: Cellular tumor antigen p53 (Homo sapiens) (UniProt P04637)
Sequence (P04637 whole entry, looked up): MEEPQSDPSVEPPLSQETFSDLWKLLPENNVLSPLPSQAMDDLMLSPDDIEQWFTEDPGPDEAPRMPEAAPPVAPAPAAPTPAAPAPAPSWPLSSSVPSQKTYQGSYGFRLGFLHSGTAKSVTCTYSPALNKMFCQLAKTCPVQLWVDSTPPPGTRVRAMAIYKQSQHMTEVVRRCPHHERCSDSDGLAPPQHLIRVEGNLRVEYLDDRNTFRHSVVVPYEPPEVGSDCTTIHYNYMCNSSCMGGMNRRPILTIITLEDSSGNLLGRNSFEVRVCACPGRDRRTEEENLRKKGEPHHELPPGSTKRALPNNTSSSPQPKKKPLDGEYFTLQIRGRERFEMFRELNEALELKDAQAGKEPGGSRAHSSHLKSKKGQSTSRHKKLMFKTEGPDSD
Test: Primary qHTS for small molecule compounds that upregulate eGFP-tagged delta133p53alpha (in N-terminal) cells. (AID 2060322); also: nearly all actives have a fitted effect of over 75% in size;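 as to activation: series mostly up to about 56 µM; 0% = DMSO vehicle and 100% = reference activator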
Settings: NCI-H358 eGFP-delta133p53alpha fluorescence, 24 h; activation: hits give high values
How it was run: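 NCI-H358 cells pre-induced 24 h with 10 ng/ml doxycycline to express N-terminal eGFP-delta133p53alpha, then dosed 24 h at 37C without doxycycline; fixed, Hoechst-stained, GFP intensity by laser scanning cytometry, normalized to DMSO (0%) and 57.5 uM 5-azacytidine (100%).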
Potency is read from the fitted curve at half-maximal effect.

**Q.** Which activation does the source give for `COC[C@H]1OC(=O)c2coc3c2[C@@]1(C)C1=C(C3=O)[C@@H]2CC[C@H](O)[C@@]2(C)C[C@@H]1OC(C)=O` here?
**A.** The activation was 13.2%.

**Q.** For `COc1cc(CC(C)N)cc2c1OCO2` (stereo not given), which activation is on record?
**A.** The activation was 6.21%.

**Q.** `CNCC(=O)c1ccc(O)c(O)c1` was tested. Which activation did it give?
**A.** Its activation is 8.47%.

**Q.** For `Clc1ccc(N2CC3CCC(C2)N3)nn1`, which activation is on record?
**A.** Its activation is -9.56%.

**Q.** With `Clc1ccc(COC(Cn2ccnc2)c2ccc(Cl)cc2Cl)cc1` (stereo not given) as the compound, how does the activation read?
**A.** Its activation is 24.3% and 15.7%.

**Q.** Which activation does the source give for `CCN(CC)CCOC(=O)C(C)(c1ccccc1)c1ccccc1` here?
**A.** The activation was -8.47%.

**Q.** With `CC1=C(C(=O)O)N2C(=O)[C@@H](N)[C@H]2SC1` as the compound, how does the activation read?
**A.** The activation was -3.35%.

**Q.** `C=CCC1=C(C)C(OC(=O)C2C(C=C(C)C)C2(C)C)CC1=O` (stereo not given) was tested. Which activation did it give?
**A.** The activation was 18.6%.

**Q.** `O=c1oc2ccccc2c(O)c1Cc1c(O)c2ccccc2oc1=O` was tested. Which Potency did it give?
**A.** Its Potency is 17.4 µM (active).

**Q.** For `O=C1OC(CCN2CCCCC2)OC1(c1ccccc1)c1ccccc1` (stereo not given), which activation is on record?
**A.** The activation was -20.9%.

**Q.** For `Clc1ccccc1N1CCNCC1`, which activation is on record?
**A.** Its activation is 28.8%.

**Q.** `C[C@]12Cc3nonc3C[C@@H]1CC[C@@H]1[C@@H]2CC[C@@]2(C)[C@H]1CC[C@]2(C)O` was tested. Which activation did it give?
**A.** Its activation is 7.34%.

**Q.** Which activation does the source give for `CC(Cc1ccc2c(c1)OCO2)NO` (stereo not given) here?
**A.** The activation was -3.95%.

**Q.** How did the Potency turn out when `C[C@]12CCC(=O)C=C1CC[C@@H]1[C@H]3CC[C@](C)(O)[C@@]3(C)CC[C@@H]12` was run?
**A.** The Potency was 50.9 µM (active).

**Q.** `CC(C)(N)Cc1ccccc1Cl` was tested. Which activation did it give?
**A.** Its activation is 10.7%.

**Q.** `C[C@]12CC[C@H]3[C@@H](CCC4=CC(=O)CC[C@@]43C)[C@@H]1CC[C@@H]2C(=O)O` was tested. Which activation did it give?
**A.** The activation was 1.69%.

**Q.** `CO[C@H]1CCC(O[C@H]2C[C@H]([C@]3(C)CC[C@]4(C[C@H](O)[C@@H](C)[C@@H]([C@@H](C)C=C(C)C(=O)[C@H](C)C[C@H](C)C(=O)O)O4)O3)O[C@]3(O[C@@H]([C@H]4O[C@@](O)(CO)[C@H](C)C[C@H]4C)C[C@H]3C)[C@H]2C)O[C@H]1C` (stereo not given in full) was tested. Which activation did it give?
**A.** The activation was 20.4%.

**Q.** For `ClCCCN1CCN(c2cccc(Cl)c2)CC1`, which activation is on record?
**A.** The activation was -2.82%.

**Q.** Which activation does the source give for `C=CCOC(Cn1ccnc1)c1ccc(Cl)cc1Cl` (stereo not given) here?
**A.** The activation was 6.69%.

**Q.** With `COP(=S)(OC)Oc1ccc(Sc2ccc(OP(=S)(OC)OC)cc2)cc1` as the compound, how does the activation read?
**A.** The activation was -14.2%.

**Q.** How did the activation turn out when `CC1N=C(N)OC1c1ccccc1` (stereo not given) was run?
**A.** Its activation is -17.5%.

**Q.** Which activation does the source give for `CCN1CCCC1CNC(=O)C(O)(c1ccccc1)c1ccccc1` (stereo not given) here?
**A.** Its activation is -15.1%.

**Q.** For `CC(C)Oc1cccc(NC(=O)c2ccccc2C(F)(F)F)c1`, which activation is on record?
**A.** Its activation is -17.6%.

**Q.** `CCOC(=O)CC(SP(=S)(OC)OC)C(=O)OCC` (stereo not given) was tested. Which activation did it give?
**A.** The activation was -9.21% and 9.21%.

**Q.** For `Cc1ccc2c(c1)C1CN(C)CCC1N2` (stereo not given), which activation is on record?
**A.** The activation was 0.837%.

**Q.** Which activation does the source give for `CCC1(CC)C(=O)C=CNC1=O` here?
**A.** The activation was -17.5%.

**Q.** `O=C1c2ccccc2C(=O)c2ccccc21` was tested. Which activation did it give?
**A.** Its activation is 0%.

**Q.** Which activation does the source give for `OC(c1ccccc1)(c1ccccc1)C1CCNCC1` here?
**A.** The activation was -13.4%.

**Q.** Which activation does the source give for `C[N+]1(CCF)[C@@H]2CC[C@H]1CC(OC(=O)C(O)(c1ccccc1)c1ccccc1)C2` (stereo not given in full) here?
**A.** Its activation is 5.08%.

**Q.** Which activation does the source give for `c1cc2ccc3cccc4ccc(c1)c2c34` here?
**A.** Its activation is 0%.

**Q.** For `CN1C(=O)CN=C(c2ccccc2)c2cc([N+](=O)[O-])ccc21`, which activation is on record?
**A.** Its activation is -19.8%.

**Q.** For `COC(=O)c1cncn1C(C)c1ccccc1` (stereo not given), which activation is on record?
**A.** Its activation is -29.3%.

**Q.** For `c1cc2c(c(N3CCNCC3)c1)OCCO2`, which activation is on record?
**A.** The activation was -12.6%.

**Q.** With `C[C@]12Cc3cn[nH]c3C[C@@H]1CC[C@@H]1[C@H]2CC[C@@]2(C)[C@H]1CC[C@]2(C)O` as the compound, how does the activation read?
**A.** The activation was -11.9%.

**Q.** `CC(Cc1ccccc1)NCCn1cnc2c1c(=O)n(C)c(=O)n2C` (stereo not given) was tested. Which activation did it give?
**A.** The activation was 9.6%.

**Q.** `Cc1c(Cl)c(=O)oc2cc(OP(=O)(OCCCl)OCCCl)ccc12` was tested. Which activation did it give?
**A.** Its activation is -15.9%.

**Q.** With `CCN(C(C)=O)c1cccc(-c2ccnc3c(C#N)cnn23)c1` as the compound, how does the activation read?
**A.** Its activation is -16.4%.

**Q.** For `Clc1ccc(CO/N=C(\Cn2ccnc2)c2ccc(Cl)cc2Cl)c(Cl)c1`, which activation is on record?
**A.** Its activation is -8.37%.

**Q.** With `C#C[C@]1(O)C=C[C@@H]2[C@@H]3CCC4=CC(=O)CC[C@@H]4[C@H]3CC[C@@]21CC` as the compound, how does the activation read?
**A.** The activation was -3.53%.

**Q.** Which activation does the source give for `CC1OC(C)OC(C)O1` (stereo not given) here?
**A.** Its activation is 6.21%.
